Some test systems named below: NCI-H23 lung; NCI-H226 lung; NCI-H322M lung; HOP-62 NSCLC; NCI-H460 lung; HOP-92 NSCLC; NCI-H522 lung; A549/ATCC NSCLC; 786-0 renal; COLO 205 colon.
What all share (experiment): NCI-60 one-dose screen, 48 h (100 = growth as untreated, 0 = no growth, -100 = all killed)
What all share (conditions): 10 µM unless noted

The record followed here is PubChem BioAssay (NCI).

This is part of a sample that, as a whole, favours compounds with a hit. Of some 83,000 tested, about 20% had one in any assay.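 Compound tested at a single concentration for 48 hours in 96-well plates; a percent growth value below 10 was scored as active.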 Values without a mark were called inactive. Active and inactive are the calls of the source.

On to `O=c1nc2oc3ccc4ccccc4c3cc-2s1`, for which the growth in the assay with NCI-H23 lung was 45.5%; with NCI-H226 lung it was 37.5%; with NCI-H322M lung it was 35%; in the assay with HOP-62 NSCLC, 23%; in the assay on NCI-H460 lung, 11.1%; in the assay on HOP-92 NSCLC, 14.2%. The growth in the assay with NCI-H522 lung was -3.74% (active); in the assay on A549/ATCC NSCLC, 35.1%; in the assay with 786-0 renal, 23%; with COLO 205 colon, 30.4%.
`CSc1ccc(-c2n[nH]nc2-c2cc3ccccc3s2)cc1`: the growth was 61.5% with NCI-H23 lung; 86% with NCI-H226 lung; 73.9% with NCI-H322M lung; 39.2% in the assay on HOP-62 NSCLC; 21% in the assay with NCI-H460 lung; 70.3% in the assay on HOP-92 NSCLC. For the same compound, the growth with NCI-H522 lung is 8.98% (active); in the assay with A549/ATCC NSCLC it was 35%; in the assay with 786-0 renal, 54.7%; in the assay on COLO 205 colon it was 77.8%.
For `COc1cccc(NC(=O)c2sc3nc(C)c(C(C)=O)cc3c2N)c1`, the growth with NCI-H23 lung is 65.5%; with NCI-H226 lung, 83.7%; in the assay with NCI-H322M lung it was 45.5%; in the assay with HOP-62 NSCLC, 44.7%; with NCI-H460 lung, 10.8%; in the assay on HOP-92 NSCLC it was 52%. For the same compound, the growth in the assay with NCI-H522 lung is 40.1%; in the assay with A549/ATCC NSCLC, 20.5%; with 786-0 renal, 58.5%; with COLO 205 colon it was -1.6% (active).
Regarding `O=C(Nc1cccc2[nH]c(C(F)(F)F)nc12)c1ccc(-n2cnnn2)cc1`, the growth with NCI-H23 lung was 82.1%; in the assay on NCI-H226 lung it was 92.2%; in the assay with NCI-H322M lung, 107%; in the assay with HOP-62 NSCLC, 97.6%; in the assay on NCI-H460 lung, 81.9%; in the assay on HOP-92 NSCLC, 82.5%. The growth with NCI-H522 lung was 57.3%; with A549/ATCC NSCLC, 98.1%; in the assay on 786-0 renal, 106%; in the assay with COLO 205 colon, 105%.
For `c1csc(C2=NN3C(C2)c2ccccc2OC3c2ccncc2)c1` (stereo not given), the growth with NCI-H23 lung was 89.8%; in the assay on NCI-H226 lung, 85.8%; in the assay on NCI-H322M lung, 93.1%; with HOP-62 NSCLC, 106%; in the assay on NCI-H460 lung it was 100%; in the assay on HOP-92 NSCLC, 87.4%. The growth with NCI-H522 lung is 87%; in the assay with A549/ATCC NSCLC, 96.2%; with 786-0 renal, 98.7%; in the assay on COLO 205 colon it was 112%.
Regarding `O=C1c2cc3c(cc2-c2c1c1ccc(F)cc1c(=O)n2CCCNCCO)OCO3`, the growth in the assay on NCI-H23 lung is -57.3% (active); in the assay on NCI-H226 lung it was -60.1% (active); in the assay on NCI-H322M lung, -33.3% (active); in the assay on HOP-62 NSCLC, -48.9% (active); in the assay on NCI-H460 lung, -36.8% (active); in the assay on HOP-92 NSCLC, 2.28% (active). The growth in the assay on NCI-H522 lung is -53.9% (active); in the assay on A549/ATCC NSCLC, -74.4% (active); with 786-0 renal, -84.8% (active); in the assay with COLO 205 colon it was -66.5% (active).
For `CN(C)CCCNc1c2ccccc2nc2ccccc12`, the growth with NCI-H23 lung was 93.3%; in the assay on NCI-H226 lung, 81.1%; with NCI-H322M lung it was 110%; in the assay with HOP-62 NSCLC, 88.1%; in the assay on NCI-H460 lung, 97.7%; in the assay with HOP-92 NSCLC it was 180%. The growth is 93.7% in the assay with NCI-H522 lung, 96.2% with A549/ATCC NSCLC, 88.6% in the assay on 786-0 renal and 100% with COLO 205 colon.
With `CCCCn1cnc2c(Sc3c([N+](=O)[O-])ncn3C)nc(N)nc21`, the growth was 110% in the assay on NCI-H23 lung; 96% in the assay on NCI-H226 lung; 105% with NCI-H322M lung; 94.7% in the assay with HOP-62 NSCLC; 106% with NCI-H460 lung; 76.2% with HOP-92 NSCLC. For the same compound, the growth with NCI-H522 lung was 97.3%; in the assay on A549/ATCC NSCLC, 88.2%; with 786-0 renal, 104%; in the assay on COLO 205 colon, 100%.
Regarding `COc1cccc2c1C(=O)c1c(O)c3c(c(O)c1C2=O)C[C@](O)(C(=O)CO)C[C@H]3O[C@@H]1C[C@@H](NC(=O)CCCN(C)C2(c3ccc(F)cc3)CC3CCC2C3)[C@H](O)[C@@H](C)O1` (stereo not given in full), the growth is -59.7% (active) in the assay on NCI-H23 lung; 65.2% in the assay on NCI-H226 lung; 49.1% in the assay on NCI-H322M lung; 58.5% in the assay on HOP-62 NSCLC; -86.8% (active) in the assay with NCI-H460 lung; 48.7% with HOP-92 NSCLC. In addition, the growth in the assay on NCI-H522 lung was -82.7% (active); in the assay with A549/ATCC NSCLC, -80.1% (active); with 786-0 renal, -94.2% (active); in the assay on COLO 205 colon, -76.2% (active).
Turning to `Nc1ccc(S(=O)(=O)O)c2ccc(N=Nc3ccc(N=Nc4ccc(S(=O)(=O)O)cc4)c4ccccc34)c(O)c12`, the growth was 98% in the assay with NCI-H23 lung; 92.1% in the assay with NCI-H226 lung; 94.7% in the assay with NCI-H322M lung; 112% with HOP-62 NSCLC; 101% in the assay on NCI-H460 lung; 102% in the assay with HOP-92 NSCLC. The growth was 89.4% in the assay on NCI-H522 lung, 99.8% in the assay on A549/ATCC NSCLC, 102% in the assay with 786-0 renal and 105% in the assay on COLO 205 colon.
Regarding `COc1ccc2cc(-c3nn(-c4ccc(C(=O)O)cc4)cc3CO)ccc2c1`, the growth in the assay on NCI-H23 lung was 97.9%; in the assay on NCI-H226 lung, 99.7%; in the assay with NCI-H322M lung it was 97%; in the assay on HOP-62 NSCLC it was 104%; in the assay on NCI-H460 lung, 99.1%; in the assay on HOP-92 NSCLC, 102%. In addition, the growth with NCI-H522 lung is 82.6%; with A549/ATCC NSCLC, 102%; with 786-0 renal, 99.6%; in the assay with COLO 205 colon, 114%.
For `CC(C)n1c(/C=C/[C@@H](O)C[C@@H](O)CC(=O)O)c(-c2ccc(F)cc2)c2ccccc21`, the growth in the assay on NCI-H23 lung was 38.4%; with NCI-H226 lung it was 64.1%; in the assay with NCI-H322M lung, 43.7%; in the assay with HOP-62 NSCLC, 73.4%; with NCI-H460 lung, 32.5%; with HOP-92 NSCLC, -29.1% (active). Besides, the growth in the assay on NCI-H522 lung is 0.551% (active); in the assay with A549/ATCC NSCLC, 61.3%; in the assay on 786-0 renal it was 64%; with COLO 205 colon it was 75.4%.
In the case of `CCOC(=O)n1cc(-c2nonc2-c2cn(C)c3ncccc23)c2ccccc21`, the growth was 79.2% in the assay with NCI-H23 lung; 58.7% in the assay on NCI-H226 lung; 87.3% in the assay on NCI-H322M lung; 87.8% in the assay with HOP-62 NSCLC; 64.2% in the assay with NCI-H460 lung; 66.1% in the assay on HOP-92 NSCLC. Also, the growth in the assay on NCI-H522 lung is 71.1%; in the assay with A549/ATCC NSCLC, 82%; in the assay with 786-0 renal it was 88.8%; in the assay with COLO 205 colon, 93%.
